Holding throughout (test): Primary qHTS to identify gynecologic anti-cancer compounds using libraries of approved drugs and bioactive compounds (AID 1345084); also: nearly all actives have a fitted effect of over 55% in size
Conditions in all cases: Gynecologic cancer cell panel viability, ATPlite luminescence, 48 h; series mostly up to 57.5 µM

One test deals with OV90. The essentials:
(§1)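 ATP-based viability (ATPlite), 1,000 cells/well, 16 h pre-incubation, 48 h compound at 37 C, 5% CO2, 15 min RT before read.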

The test system of the next test is Tov112D. The essentials:
as §1

The next test deals with PA-1. The essentials:
as §1

The next test has as its system SKOV3. Summed up: as §1
The test system of the next test is Tov-21-G. Summed up:
as §1

Results filed as inconclusive are left out. Unmarked numbers belong to inactive results. The source made the active and inactive calls. Calls follow the shape of the dose curve; as a rule, active = well fitted cell-killing curve with a large enough effect; inconclusive = small, poorly fitted or top-dose-only effect, or effect the other way; inactive = flat fitted curve, though single readings scatter.
% is scaled to controls: 0 for no effect and ±100 for the full control effect; potency is read from the fitted curve at half-maximal effect.

For the molecule `C=C1C(=O)O[C@H]2CC(=C)[C@H]3CC[C@@](C)(O)[C@@H]3CC12` (some centres not stated), the Potency result in the test with OV90 and in the test on Tov112D was “inactive” in each case.

For the molecule `O=C(NC1CCN(CCCCC2(C(=O)NCC(F)(F)F)c3ccccc3-c3ccccc32)CC1)c1ccccc1-c1ccc(C(F)(F)F)cc1`, the Potency with PA-1 was 31.6 µM (active).

In the case of `Cc1nc2ccc(CN(C)c3ccc(C(=O)NC(CCC(=O)O)C(=O)O)s3)cc2c(=O)[nH]1` (configuration not stated), the Potency entry with OV90 is “inactive”. Further, the Potency with Tov112D is 0.282 µM (active).

For the molecule `Oc1cccc(C2NC(=S)Nc3cccc(F)c32)c1` (configuration not stated), the Potency entry in the test with OV90 was “inactive”. The Potency in the test on Tov112D was 10 µM (active).

Take `C[C@H]1[C@H](/C=C/c2ccc(-c3ccccc3C#N)cn2)[C@@H]2[C@@H](C)OC(=O)[C@@H]2C[C@@H]1C`: the Potency entry in the test with OV90 was “inactive”. The Potency with Tov112D is 20 µM (active).

Take `O=C(Nc1ccnc(NC(=O)C2CC2)c1)c1c(Cl)cccc1Cl`: the Potency in the test with PA-1 was 15.8 µM (active). In addition, the Potency result with SKOV3 was “inactive”.

As to `C=C(C)C(=O)OC1CC2(C)OC(=CC2=O)C(=C)CC2OC(=O)C(=C)C12` (configuration not stated), the Potency in the test with PA-1 was 7.94 µM (active); in the test with SKOV3, 10 µM (active); in the test on Tov-21-G, 4.47 µM (active).

Regarding `CC12CCC(OC3OC(CO)C(O)C(O)C3OC3OC(CO)C(O)C(O)C3O)CC1CCC1C2CCC2(C)/C(=C3/COC(=O)C3)CCC12O` (configuration not stated), the Potency entry with PA-1 and in the test on SKOV3 was “inactive” each time.

On to `COc1cc(CN(CCN)C(=O)c2cccs2)ccc1OCc1ccccc1`, for which the Potency result in the test on PA-1, in the test on SKOV3, in the test with Tov-21-G and in the test on Tov112D was “inactive” each time.

Regarding `C[C@@H]1O[C@@H](O[C@H]2[C@H](OC(=O)[C@]34CCC(C)(C)C[C@H]3C3=CCC5[C@@]6(C)C[C@H](O)[C@H](O[C@@H]7O[C@H](CO)[C@@H](O)[C@H](O)[C@H]7O)[C@](CO)(C(=O)O)C6CC[C@@]5(C)[C@]3(C)C[C@H]4O)OC[C@H](O)[C@@H]2O)[C@H](O)[C@H](O)[C@H]1O[C@@H]1OC[C@@H](O)[C@H](O[C@@H]2OC[C@](O)(CO)[C@H]2O)[C@H]1O` (some centres not stated), the activity change, negative = cytotoxicity with OV90 was -28.6% [at 6.55 µM]. In addition, in the test on Tov112D, the Potency was 1.41 µM (active).

The values are drawn from PubChem BioAssay (NCATS).
